Assay results as given in PubChem BioAssay AID1259249 (Broad Institute, 2017).
Where “and” joins values, the source holds several entries; their conditions need not be identical. Identical values can stand only once. The whole screen tested about 86,000 compounds, of which about 220 (0.26%) were called active.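 Rule for the calls: active = mean growth activity at or below -80% and every replicate also at or below -80%; inconclusive = mean at or below -80% but some replicate above -80%; inactive = mean growth activity above -80%.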 Shown is part of a subset that was picked to be rich in actives.

Assay: C. difficile growth inhibitors, primary screen, HTS (AID 1259249);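 note: 0% = DMSO wells and -100% = levofloxacin 16 µg/mL wells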
Settings: Clostridium difficile clinical isolate growth, OD600, 24 h; hits give low values; screened at 16 µg/mL (by protocol)

Growth activity, negative = inhibition, inactive:
CN1C(=O)c2cc(NC(=O)C3CC3)ccc2OC[C@@H]2O[C@H](CC(=O)NCC3CCCCC3)CC[C@@H]21 -3.31%, CN1CCN(C(=O)C[C@H]2CC[C@H]3[C@@H](COC[C@H](O)CN3CC3CCOCC3)O2)CC1 -4.46% and 6.12%, COc1ccc(C#Cc2cnc3c(c2)C(=O)N([C@H](C)CO)C[C@@H](C)[C@H](CN(C)C(=O)Nc2cccc(OC)c2)O3)cc1 -9.72%, COc1ccc2c3c(n(C)c2c1)[C@@H](CO)N(C)CC31CN(CC2CC2)C1 1.27%, CCC(CO)Oc1cc(NC(=O)c2ccc(Cl)cc2)c2ncn(C(C)C)c2c1 (stereo not drawn) -0.177%, COc1ccc2c3c([nH]c2c1)[C@@H](CO)N(C(C)=O)CC31CN(C(=O)Nc2ccc(F)cc2)C1 1.62%, CCCC(=O)Nc1ccc2c(c1)C(=O)N(C)[C@H]1CC[C@@H](CC(=O)NCC(F)(F)F)O[C@@H]1CO2 4.45%, COc1cccc(S(=O)(=O)N2[C@@H]3CNC[C@H]2C3c2ccc(-c3ccccc3OC)cc2)c1 (stereo partly drawn) 17.5% and 1.35%, O=C(Nc1cc(F)ccc1F)N1C[C@H]2[C@@H](c3ccccc31)[C@@H](CO)N2CC1CCCC1 8.3%, O=C(C[C@H]1C=C[C@H](NC(=O)Nc2cc(F)ccc2F)[C@@H](CO)O1)NCc1ccccn1 -1.08%, C[C@H](CO)N1C[C@H](C)[C@@H](CN(C)C(=O)C2CCC2)Oc2cc(C3=CCCCC3)ccc2S1(=O)=O -7.06%, CS(=O)(=O)N1[C@H](C#N)[C@H](c2ccccc2-c2ccc(F)cc2)[C@@H]1CO 7%, CO[C@@H]1CN(C)C(=O)c2ccc(NC(=O)C3CC3)cc2OC[C@H](C)N(C(C)=O)C[C@H]1C 0.555%, COC(=O)C[C@H]1C[C@H]2c3cc(NC(=O)Nc4ccccc4F)ccc3O[C@H]2[C@H](CO)O1 2.15%, COc1ccc2c3c(n(C)c2c1)[C@H](CO)N(Cc1ccccc1)CC31CN(C(=O)c2ccccc2F)C1 20.3%, COc1ccc(S(=O)(=O)N(C)C[C@@H]2OCCCC[C@H](C)Oc3ccc(NC(=O)Nc4ccccc4)cc3C(=O)N([C@H](C)CO)C[C@H]2C)cc1 -1.33%, Cc1ccc(S(=O)(=O)N[C@@H]2CC[C@@H](CCn3cc(C4CC4)nn3)O[C@@H]2CO)cc1 -1.26%, COc1ccc(CN(C)C[C@H]2OCCCC[C@H](C)Oc3ccc(NS(C)(=O)=O)cc3C(=O)N([C@H](C)CO)C[C@@H]2C)cc1 -0.222%, O=C(Nc1ccc(F)cc1)N1C[C@@H]2[C@H](c3ccccc31)[C@H](CO)N2Cc1ccccc1 3.9%, CO[C@H]1CN(C)C(=O)c2ccc(NC(=O)C3CCCC3)cc2OC[C@H](C)N(C(=O)CC2CC2)C[C@@H]1C -4%, CCS(=O)(=O)Nc1ccc2c(c1)C(=O)N(C)[C@@H]1CC[C@@H](CC(=O)NC)O[C@H]1CO2 3.49%, CC=Cc1ccc2n(c1=O)C[C@H]1[C@H](CO)[C@@H](C(=O)NCCc3cn(C)cn3)[C@@H]2N1C(=O)CC (mixture of isomers) 1.45%, O=C(NC1Cc2ccccc2C1)[C@@H]1[C@@H](CO)[C@@H]2Cn3c(ccc(C4=CCCC4)c3=O)[C@H]1N2CC1CC1 -0.745%, COc1cccc(NC(=O)N(C)C[C@H]2Oc3cc(/C=C/c4ccccc4)ccc3S(=O)(=O)N([C@H](C)CO)C[C@@H]2C)c1 5.84%, Cc1ccccc1S(=O)(=O)NCC[C@@H]1CC[C@H](NC(=O)C2CCC2)[C@@H](CO)O1 2.36%, CO[C@H]1CN(C)C(=O)c2cc(NC(=O)C3CC3)ccc2OC[C@H](C)N(Cc2ccccc2)C[C@H]1C -3.86%, O=C(Cc1ccccc1)N1CC2(C1)[C@H](c1ccccc1)[C@@H](CO)N2C(=O)c1cccnc1 1.92%, CO[C@H]1CN(C)C(=O)c2ccc(NC(=O)Nc3ccc4c(c3)OCO4)cc2OC[C@H](C)NC[C@H]1C -11.3%, C[C@@H]1CN([C@@H](C)CO)C(=O)Cc2cc(NC(=O)Nc3ccc(C(F)(F)F)cc3)ccc2O[C@H]1CN(C)Cc1ccc(C(=O)O)cc1 4.68%, COc1ccc2c3c(n(C)c2c1)[C@@H](CO)N(C(=O)CN1CCOCC1)CC31CCN(Cc2ccncc2)CC1 -2.85%, CNC(=O)C[C@@H]1CC[C@@H]2[C@@H](COc3ccc(NC(=O)c4ccc(F)cc4)cc3C(=O)N2C)O1 8.61%, O=C(C1CCC1)N1CC(=O)N2[C@@H](CO)[C@@H](c3ccc(C#Cc4cccc(F)c4)cc3)[C@@H]2C1 -12.4%, CCCNC(=O)Nc1ccc2c(c1)OC[C@H](C)N(CCC(F)(F)F)C[C@H](C)[C@@H](OC)CN(C)C2=O -16.2%, C[C@@H]1CCCCO[C@H](CN(C)Cc2ccc(C(F)(F)F)cc2)[C@H](C)CN([C@@H](C)CO)C(=O)c2cc(N(C)C)ccc2O1 3.85%, O=C(C1CCCCC1)N1C[C@@H]2N[C@H](C1)C2c1ccc(-c2cccc(F)c2)cc1 (stereo partly drawn) 56.1% and 10.9%, N[C@@H]1CC[C@H](CCn2cc(C3CC3)nn2)O[C@@H]1CO 5.59%, O=C(C[C@H]1CC[C@H]2[C@@H](COC[C@@H](O)CN2CC2CCCC2)O1)NCC1CC1 -1.93%, CN1c2ccc(-c3ccccc3)cc2[C@H]2[C@H](CCN2C(=O)c2ccc3c(c2)OCO3)[C@H]1CO -20.7%, COc1ccc(C#Cc2ccc3c(c2)[C@H]2[C@H](CCN2Cc2nccs2)[C@@H](CO)N3)cc1 -3.82%, CCC(=O)N1CC(=O)N2[C@@H](CO)[C@H](c3ccc(C#CC4CCCC4)cc3)[C@@H]2C1 -2.43%, COc1ccc(NC(=O)Nc2ccc3c(c2)C(=O)N([C@@H](C)CO)C[C@H](C)[C@H](CN(C)Cc2ccc(C(F)(F)F)cc2)OCCCC[C@H](C)O3)cc1 0.631%

Growth activity, negative = inhibition, active:
Cc1cccc(-c2ccc(C3[C@@H]4CN(C(=O)Nc5ccc(C(F)(F)F)cc5)C[C@H]3N4)cc2)c1 (stereo partly drawn) -94.2% and -85.7%, COc1ccccc1CN1CC[C@@H]2[C@@H](CO)Nc3ccc(C#Cc4ccccc4)cc3[C@@H]21 -94.5%
